This note sets out measurements from PubChem BioAssay (NCI).

About 79,000 compounds went through this panel and 15% of them were active in at least one assay; those are over-represented in the sample as a whole. Values without a mark were called inactive. Active and inactive are the calls of the source. Cut-off read from the data, not from the text of the source: active = growth inhibition above about 70%; inactive = the rest.

One test in a line: NCI Yeast Anticancer Drug Screen. Data for the rad50 strain (AID 155).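 Note: 0% = growth of vehicle-only cultures of the same strain.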 The conditions noted are these: S. cerevisiae rad50 strain growth inhibition; at 50.0 µM; hits give high values. The essentials: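 Inhibition values express reduced yeast growth in compound-treated cultures relative to vehicle-treated controls.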
Take `COc1cccc(/C=N\c2nc(-c3ccccc3Cl)cs2)c1O`: the growth inhibition was 44%.
On the same count and under the same terms, under `COc1ccc(N2C(=O)c3c(C)ccc(C)c3C2=O)cc1` stands -23.8%; under `CS(=O)(=O)OCC1NC(=O)C(COS(C)(=O)=O)NC1=O` (configuration not stated), -10.4%.
On to `COC(=O)/C(=N\O)C(C(=O)C=C(C)C)C(=O)C(=O)Nc1ccccc1C` (configuration not stated), for which the growth inhibition was -5.8%.
On the same count and under the same terms, under `COc1cc2c(cc1O)C(=O)CCCC2` stands -13.8%; under `COc1ccc(-c2cc(-c3ccccc3)n(C3OC(COC(C)=O)C(OC(C)=O)C(OC(C)=O)C3OC(C)=O)c(=S)c2C#N)cc1` (configuration not stated), 5%.
Still for that read-out and setting: for `CCOC(=O)c1n[nH]c(=S)[nH]c1=O` the value was -7.95%; for `O=[N+]([O-])c1ccc(/C=N\NC(=S)Nc2ccc3cn[nH]c3c2)cc1`, 19.9%; for `N=C(N)c1ccc(NC(=O)c2ccc(C(=O)Nc3ccc(C(=N)N)cc3)c(N)c2)cc1`, 9.9%.
On the same count and under the same terms, for `O=C(CC(=O)N1N=C(N(c2ccccc2)c2ccccc2)CC1c1ccccc1)Nc1ccccc1` (configuration not stated) the value was 17.1%.
With `Cc1ccc2[nH]c(=S)n(CCc3ccccc3)c(=O)c2c1`, the growth inhibition was -1.95%.
For `CCOc1ccc(N=Nc2c(O)n(-c3ccc(Br)cc3)c(=S)n(-c3ccc(OC)cc3)c2=O)cc1`, the growth inhibition is 28.8%.
The same measure, in the same setting: under `CCCCCCC#CC(=O)OCCCC` stands -9.8%.
Regarding `Clc1cccc2[nH]ccc12`, the growth inhibition was -6.1%.
Same read-out and setting: under `COc1ccc(C(=O)N/N=C/c2c(C)n(C)n(-c3ccccc3)c2=O)cc1` stands -54.1%; under `O/N=C(\CC(O)(C(F)(F)F)C(F)(F)F)c1cccs1`, 81% (active).
On to `Cc1cc2c3c(c1)CCCN3CCC2`, for which the growth inhibition was -12.1%.
With `CCC1(C#N)OC1C` (configuration not stated), the growth inhibition was 26.9%.
Take `CCCC(=O)Nc1ccccc1OC`: the growth inhibition was 12.8%.
On the same count and under the same terms, for `C(CCN1CN(CCCCN2CCOCC2)CN(CCCCN2CCOCC2)C1)CN1CCOCC1` the value was 12.8%.
The same measure, in the same setting: under `C/C(CC(=O)Nc1ccc(Cl)cc1)=N\NC(N)=S` stands -7.95%; under `CCCCCCC(C#N)(CCN(C)C)c1ccccc1` (configuration not stated), 15.4%.

The nature of the next test: NCI Yeast Anticancer Drug Screen. Data for the mec2-1 strain (AID 157). The conditions noted are these: S. cerevisiae mec2-1 strain, at 50.0 µM, hits give high values. In short, it runs like this:
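Compounds were applied to mec2-1 yeast cells. Their growth was then compared with that of vehicle-treated cultures to give growth inhibition.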
In the case of `CC1(CCOCc2ccccc2)NC(=O)N(CCC#N)C1=O` (configuration not stated), the growth inhibition is -9.65%.
The same measure, in the same setting: under `CC(C)CC(O)CC(C)C` stands -25.1%.
`CC1(C)CC2=C(Sc3ccccc3N2)C(=O)C1C(=O)C(=O)Nc1cc(Cl)ccc1Cl` (configuration not stated): the growth inhibition was -6.95%.
Regarding `Brc1cc2c(cc1CC1CCCCO1)OCO2` (configuration not stated), the growth inhibition is -17.1%.
Still for that read-out and setting: for `COc1ncc(/C=C2\OC(=O)c3ccccc32)c(OC)n1` the value was -16.1%; for `CCCCOCCOCCOC(=O)C(C)O` (configuration not stated), -4.7%.
The same measure, in the same setting: under `Cn1c(-c2ccccc2)cc(=O)cc1-c1ccccc1` stands 13.1%; under `COc1cc(/C=N\N=C(/C)c2ccc(C)cc2C)cc(OC)c1OC`, 23.1%.
The same measure, in the same setting: for `CNN=C(C)C` the value was 3.8%.
For `CC(N)C(C)(C)O` (configuration not stated), the growth inhibition is -13.7%.
As for `OC(c1ccccc1)(c1ccccc1)c1ccccc1CNc1ccccc1`, the growth inhibition was 30.4%.
Still for that read-out and setting: for `O=C(O)/C(=C\c1ccncc1)c1cccc2ccccc12` the value was -12%; for `CC(=O)OCC(OC(C)=O)C(OC1OC(COC(C)=O)C(OC(C)=O)C(OC(C)=O)C1OC(C)=O)C(OC(C)=O)c1cnn(-c2ccccc2)n1` (configuration not stated), -0.1%.
Turning to `Cc1cccc(C)c1/[N+]([O-])=C/c1cccc([N+](=O)[O-])c1`, the growth inhibition was -31.1%.
The same measure, in the same setting: for `CCCC(O)C(C)C(C)O` (configuration not stated) the value was -16.1%.
The same measure, in the same setting: for `Nc1ccc(S(=O)(=O)Nc2nccs2)cc1` the value was -17.2%; for `COc1ccc(C2c3cc4c(cc3OC(C)(OC)C2C)OCO4)cc1` (configuration not stated), -6.8%; for `COc1ccc(OC)c(NC(=O)Nc2ccc(I)cc2)c1`, 42%.
For `COc1cccc(/C=N\c2nc(-c3ccccc3Cl)cs2)c1O`, the growth inhibition is 5.15%.
Turning to `COc1ccc(N2C(=O)c3c(C)ccc(C)c3C2=O)cc1`, the growth inhibition is 6.4%.
`CS(=O)(=O)OCC1NC(=O)C(COS(C)(=O)=O)NC1=O` (configuration not stated): the growth inhibition is 2.8%.
Turning to `COC(=O)/C(=N\O)C(C(=O)C=C(C)C)C(=O)C(=O)Nc1ccccc1C` (configuration not stated), the growth inhibition was -21.6%.
On to `COc1cc2c(cc1O)C(=O)CCCC2`, for which the growth inhibition was 0.75%.
`COc1ccc(-c2cc(-c3ccccc3)n(C3OC(COC(C)=O)C(OC(C)=O)C(OC(C)=O)C3OC(C)=O)c(=S)c2C#N)cc1` (configuration not stated): the growth inhibition was -11.8%.
Same read-out and setting: for `CCOC(=O)c1n[nH]c(=S)[nH]c1=O` the value was -1.8%.
As for `O=[N+]([O-])c1ccc(/C=N\NC(=S)Nc2ccc3cn[nH]c3c2)cc1`, the growth inhibition was 14.6%.
As for `N=C(N)c1ccc(NC(=O)c2ccc(C(=O)Nc3ccc(C(=N)N)cc3)c(N)c2)cc1`, the growth inhibition is 18.1%.
For `O=C(CC(=O)N1N=C(N(c2ccccc2)c2ccccc2)CC1c1ccccc1)Nc1ccccc1` (configuration not stated), the growth inhibition was 6.4%.
The same measure, in the same setting: for `Cc1ccc2[nH]c(=S)n(CCc3ccccc3)c(=O)c2c1` the value was -23%; for `CCOc1ccc(N=Nc2c(O)n(-c3ccc(Br)cc3)c(=S)n(-c3ccc(OC)cc3)c2=O)cc1`, -8.7%; for `CCCCCCC#CC(=O)OCCCC`, -14.9%.
Still for that read-out and setting: for `Clc1cccc2[nH]ccc12` the value was -3.1%; for `COc1ccc(C(=O)N/N=C/c2c(C)n(C)n(-c3ccccc3)c2=O)cc1`, -18.6%; for `O/N=C(\CC(O)(C(F)(F)F)C(F)(F)F)c1cccs1`, 76.9% (active).
On to `Cc1cc2c3c(c1)CCCN3CCC2`, for which the growth inhibition was -8.9%.
Same read-out and setting: for `CCC1(C#N)OC1C` (configuration not stated) the value was -24.1%; for `CCCC(=O)Nc1ccccc1OC`, 12.7%.
With `C(CCN1CN(CCCCN2CCOCC2)CN(CCCCN2CCOCC2)C1)CN1CCOCC1`, the growth inhibition was 4.75%.
Turning to `C/C(CC(=O)Nc1ccc(Cl)cc1)=N\NC(N)=S`, the growth inhibition was -4.65%.
The same measure, in the same setting: under `CCCCCCC(C#N)(CCN(C)C)c1ccccc1` (configuration not stated) stands 18.7%.
